From PubChem BioAssay AID588849 (Broad Institute, 2011)
Results with a measured potency or affinity are listed apart. A number with no mark means an inactive call. How the calls were made is not given here.

Biological target: CAAX prenyl protease 2 (Homo sapiens) (UniProt Q9Y256)
Experiment: human Rce1 protease inhibitors, dose response, biochemical, yeast membranes, quenched-peptide fluorescence, cherry-pick (AID 588849)
Conditions: yeast membrane fractions expressing human Rce1, quenched-peptide fluorescence, 4 h; series mostly up to 10 µM; activity change, negative = inhibition: at the top concentration

CAAX prenyl protease 2 (Homo sapiens), sequence (Q9Y256 whole entry, looked up): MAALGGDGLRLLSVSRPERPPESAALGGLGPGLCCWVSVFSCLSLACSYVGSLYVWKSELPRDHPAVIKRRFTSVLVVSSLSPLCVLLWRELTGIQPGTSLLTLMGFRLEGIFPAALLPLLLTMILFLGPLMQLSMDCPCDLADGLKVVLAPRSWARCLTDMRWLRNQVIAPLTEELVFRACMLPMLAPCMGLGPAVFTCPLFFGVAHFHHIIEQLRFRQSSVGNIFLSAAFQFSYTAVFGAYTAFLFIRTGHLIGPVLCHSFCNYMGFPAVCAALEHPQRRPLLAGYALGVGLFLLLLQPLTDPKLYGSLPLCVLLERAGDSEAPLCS

| Compound | activity change, negative = inhibition |
| --- | --- |
| O=C(c1cnc2n(c1=O)CCS2)N1CCN(C(c2ccccc2)c2ccc(Cl)cc2)CC1 (stereo not drawn) | 18.3% |
| O=C(C1=C[C@@H](C2CC2)C[C@@H](OCc2ccc(CO)cc2)O1)N1CCN(Cc2ccccc2)CC1 | 3.16% |
| CC(C)N1CCN(Cc2ccc(OCc3ccccc3)cc2)CC1CCO (stereo not drawn) | 8.65% |
| COc1ccccc1-n1c(-c2ccccc2)c[nH]c1=S | -13.2% |
| NC(=O)[C@H]1CC2(CC(c3cccc(NC(=O)COc4ccc(Cl)cc4)c3)=NO2)CN1C(=O)C(c1ccccc1)c1ccccc1 (stereo partly drawn) | -18.9% |
| Cc1nc(N2CCOCC2)c2c(C)c(C(=O)Nc3ccc(C(F)(F)F)cc3)sc2n1 | -9.73% |
| Oc1c(N=NC(=S)Nc2ccccc2F)c2ccccc2n1Cc1ccccc1F | -11.4% |
| Cc1ccc(-c2cc(-c3ccccc3)c(C#N)c(Br)n2)cc1 | 3.27% |
| CCC(=O)Nc1cc(-c2nn(CC(=O)N3CCCCC3)c(=O)c3ccccc23)ccc1N1CCOCC1 | -1.37% |
| COC(C/C=C\C(=O)[C@H](C)OCc1ccccc1)OC | 2.11% |
| CCN(CC)CCN(C(=O)c1cc2ccccc2cc1OC)c1nc2ccc(F)cc2s1 | -25.1% |
| COc1cc(-c2nc3ccccn3c2/N=C/c2cccc(OC)c2O)ccc1O | -16% |
| COC(C/C=C/C(=O)[C@H](C)OCc1ccccc1)OC | -4.27% |
| Nc1nnnn1/N=C/c1cccc(OCc2ccccc2Cl)c1 | 19.6% [at 3.5 µM] |
| O=c1c(-c2nnc(SCc3ccc(Cl)c(Cl)c3)o2)cccn1Cc1ccccc1 | -95.5% |
| Cc1cc(C)n2cc(CSc3nncn3C)nc2n1 | -26.3% |
| O=C(NC1CC1)c1ccc2c(c1)N(Cc1ccccc1)CCS2 | 25.6% |
| CCN(CC)Cc1c(O)ccc2c(=O)c(-c3ccccc3OC)coc12 | -13.2% |
| COc1ccc(CSc2ccc(-c3nc4ccccn4c3NCc3ccccc3)cc2OC)cc1 | -2.55% |

| Compound | activity change, negative = inhibition |
| --- | --- |
| Cc1ccc2c(C)c(C(=O)N(Cc3ccc(F)cc3)C3CCS(=O)(=O)C3)oc2c1 (stereo not drawn) | 2.74% |
| COc1cc2cc(C(=O)O)[nH]c2c(OC)c1OC | -9% |
| CCOc1ccc(NC(=O)CCSc2ccc(C)cc2)cc1 | -1.72% |
| CCOC(=O)[C@@H]1[C@H]2COc3ccc(Br)cc3[C@@H]2N2C(=O)N(c3cccc(Cl)c3)C(=O)[C@]12C | 2.86% |
| COc1ccccc1N1CCN(c2ncc(C(=O)N3CCN(c4cccc(Cl)c4)CC3)c3ccccc23)CC1 | 16% |
| O=C1CN(C(=O)NCC(=O)N2CCCC2)c2ccccc2N1 | -24.5% |
| CCCC(=O)N1CCN(c2ccc(NC(=O)c3cc4ccccc4o3)cc2Cl)CC1 | -12% |
| Cc1cccc(NC(=O)C2(c3ccc([N+](=O)[O-])cc3)CCCC2)c1 | 8.88% |
| O=C(O)CCC(=O)c1ccc(-c2ccccc2)cc1 | -1.99% |
| CC1=C(C(=O)OCc2ccccc2)C(c2ccc(-c3ccccc3)cc2)NC(=O)N1CCCC(=O)O (stereo not drawn) | -4.91% |
| CCN(Cc1ccccc1)c1ccc(/C=N/N=C(N)N)cc1 | 6.63% |
| CCn1cc(/C=C(\NC(=O)c2ccccc2F)C(=O)N2CCCC2)c2ccccc21 | -16.6% |
| CCOc1ccccc1CNC(=O)c1cc2occc2n1C | -12% |
| O=C(Nc1ncccn1)c1ccc([N+](=O)[O-])cc1 | 3.15% |
| C[C@@]12CCC=C[C@H]1[C@H](c1ccc(/C=C/c3ccccc3)cc1F)N(Cc1ccccc1)C2=O | -4.81% |
| FC(F)(F)c1cc(Oc2ccccc2)ncc1-c1nnc(-c2ccccc2Cl)o1 | 3.97% |
| CC(C)c1ccc(/C=C2\SC(=S)N(CCC(=O)NCCCn3ccnc3)C2=O)cc1 | -5.37% |
| N/C(Cc1ccc([N+](=O)[O-])cc1)=N\OC(=O)c1ccc2ccccc2c1 | -1.34% |
| Cc1cc(C)c2nc(N(CCCN(C)C)C(=O)c3ccc4c(c3)CCCC4)sc2c1 | 2.44% |
